# According to publication PMC4336329 (PLoS ONE, 2015):
# Among all 310,000 compounds or so, about 2,200 (0.71%) showed an effect of 50% or more. Effects have a minus sign here. Only a selection was taken, and strong results are over-represented in it overall.
# Molecular target: human ether-à-go-go-related gene (hERG) potassium channel (human, UniProt Q12809)
# Assay: primary screen, population patch clamp on CHO cells stably expressing hERG; higher = less effect of the substance
# Procedure: Briefly, Chinese hamster ovary (CHO) cells stably expressing the hERG channel were dislodged from tissue culture flasks and dispensed into PPC plates. […] During the recording, background leak currents were estimated by a 100 ms step to -80 mV from an initial holding potential of -70 mV and subtracted from the subsequent current measurement. The campaign was conducted in two phases using slight differences in recording protocol. In the first phase, the initial voltage pulse used a 100 ms step to -30 mV from a holding potential of -70 mV, a 2 s conditioning step to +25 mV, and a 2 s test step to -30 mV. During the second phase of the screen, the potential during the conditioning step was raised to +45 mV. In both phases of the campaign, a secondary voltage pulse was applied using the same parameters as the second phase initial pulse. The initial and secondary pulses were applied in the absence of compound, and upon application of 1 μM and 10 μM test concentrations. Small molecule effects on hERG current density were quantified by […].
# Sequence of human ether-à-go-go-related gene (hERG) potassium channel (Q12809 whole entry, looked up): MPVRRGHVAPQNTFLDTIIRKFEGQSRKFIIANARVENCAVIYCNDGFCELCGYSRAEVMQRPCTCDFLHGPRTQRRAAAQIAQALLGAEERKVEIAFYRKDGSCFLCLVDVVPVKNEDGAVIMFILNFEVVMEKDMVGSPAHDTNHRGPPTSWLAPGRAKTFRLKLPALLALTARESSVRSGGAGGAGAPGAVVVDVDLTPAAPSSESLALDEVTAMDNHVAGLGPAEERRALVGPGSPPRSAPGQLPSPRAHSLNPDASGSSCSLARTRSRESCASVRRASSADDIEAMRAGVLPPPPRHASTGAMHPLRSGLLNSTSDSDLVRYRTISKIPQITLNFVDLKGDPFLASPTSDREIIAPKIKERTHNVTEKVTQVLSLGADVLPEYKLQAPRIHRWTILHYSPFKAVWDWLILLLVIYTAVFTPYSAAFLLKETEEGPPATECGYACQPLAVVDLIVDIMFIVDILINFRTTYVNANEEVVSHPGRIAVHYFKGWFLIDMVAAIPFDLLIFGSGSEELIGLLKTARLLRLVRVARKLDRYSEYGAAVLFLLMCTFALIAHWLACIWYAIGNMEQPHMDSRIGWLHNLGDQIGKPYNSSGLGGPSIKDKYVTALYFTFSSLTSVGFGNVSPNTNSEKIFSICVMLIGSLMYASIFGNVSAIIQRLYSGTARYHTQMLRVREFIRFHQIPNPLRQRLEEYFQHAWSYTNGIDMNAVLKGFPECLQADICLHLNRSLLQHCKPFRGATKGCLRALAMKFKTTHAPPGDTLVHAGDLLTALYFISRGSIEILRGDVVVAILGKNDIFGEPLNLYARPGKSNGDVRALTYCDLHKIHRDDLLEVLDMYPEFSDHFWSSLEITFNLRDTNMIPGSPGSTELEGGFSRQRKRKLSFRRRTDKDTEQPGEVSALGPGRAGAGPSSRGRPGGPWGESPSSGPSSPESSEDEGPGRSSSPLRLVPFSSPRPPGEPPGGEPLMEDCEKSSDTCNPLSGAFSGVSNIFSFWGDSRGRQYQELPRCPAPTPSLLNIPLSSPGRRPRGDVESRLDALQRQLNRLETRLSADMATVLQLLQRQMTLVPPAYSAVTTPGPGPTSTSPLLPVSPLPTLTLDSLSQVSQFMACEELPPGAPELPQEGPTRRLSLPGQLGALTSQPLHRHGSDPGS
row,SMILES,"hERG current change (%, negative = inhibition) at 1uM [%]"
1,CC1(c2ccc(OC(F)F)cc2)NC(=O)N(CC(=O)Nc2ccc(OC(F)F)cc2)C1=O (stereo not drawn),-100
2,CN1CCN(Cc2nc(N)nc(Nc3ccc4c(c3)OCCO4)n2)CC1,3.07
3,CCNc1nc(SCC(=O)OC)nc(N(C)C)n1,-1.18
4,O=C1N(C2CCCC2)C[C@@H]2C[C@@H](c3cccn3-c3ccccn3)N3CCC[C@@]123,-28.9
5,CCOc1ccc(S(=O)(=O)N/N=C(\C)c2ccc(Cl)c(Cl)c2Cl)cc1,12.1
6,COc1ccc(OCC(=O)N2CCN(C(=O)c3ccc([N+](=O)[O-])cc3)CC2)cc1,-43.2
7,O=C(O)C(=O)O.c1ccc(CCN(Cc2ccccc2)C2CCN(C3CCCC3)CC2)cc1,-68.9
8,Cc1ccc(C(=O)Nc2cccc(C(F)(F)F)c2)cc1NC(=O)c1csc(-c2ccncc2)n1,-17.1
9,Cc1oc(-c2cccc(F)c2)nc1CN1CCCCC1CCc1ccccn1 (stereo not drawn),-89.5
10,CCOc1ccc(S(=O)(=O)N(CC(=O)NCc2ccncc2)c2ccc(C)cc2)cc1,-14.6
11,O=C(Cc1cccs1)NCc1cccc(Cl)c1,9.08
12,Cc1cc2oc3c(c(=O)c2cc1C)C(c1ccc(C(C)C)cc1)N(CCCN1CCOCC1)C3=O (stereo not drawn),13
13,COCCN=C1Sc2nc3cc(C)c(C)cc3cc2CN1Cc1cccs1,8.08
14,COc1ccc(NC(=O)CN2CCN(CC(=O)Nc3ccccc3F)CC2)c(OC)c1,-19.6
15,CCOC(=O)C1(C)/C(=N/Nc2ccccc2)C(=O)C(=O)N1c1ccccc1 (stereo not drawn),-3.13
16,OC(COC(c1ccccc1)c1ccccc1)CN1CCCCC1 (stereo not drawn),-18.5
17,CS(=O)(=O)N1CCN(C2CCN(Cc3ccccc3)CC2)CC1,7.88
18,Cc1nc(-c2nnc(SCC(=O)Nc3cc(Cl)cc(Cl)c3)n2C)cs1,10.6
19,Br.CC(C)(C)c1ccc(CN2C3=NCCCN3c3ccccc32)cc1,-79.7

row,SMILES,"hERG current change (%, negative = inhibition) at 1uM [%]"
1,Cc1cc(NCc2ccco2)nc(N2CCC(C(=O)NC3CCCCC3)CC2)n1,-63.6
2,CCOC(=O)C1(CCc2ccccc2)CCN(Cc2csc(C(C)=O)c2)CC1,-33.6
3,CN1CCN(c2ccc(S(=O)(=O)N3CCCCC3)cc2NC(=O)Cc2ccc(Cl)cc2)CC1,-50.6
4,CCOC(=O)C1(CC2CC2)CCN(Cc2cn[nH]c2-c2cccc(F)c2)CC1,-57.6
5,CC(C)CCN1CCN(Cc2ccc3nsnc3c2)CC1CCO (stereo not drawn),-21.3
6,O=C(O)CN1CCN(c2ncc(C(F)(F)F)cc2Cl)CC1,12.6
7,CCOc1ccc(CN2CCN(Cc3nc(C(C)C)cs3)CC2CCO)cc1 (stereo not drawn),-85.5
8,O=c1nc2ccccc2c2n1CC(CN1CCN(c3cccc(Cl)c3)CC1)N2 (stereo not drawn),-38.9
9,COc1ccc2oc(=O)cc(CN3CCN(Cc4ccc(OC)c(OC)c4OC)CC3)c2c1,-2.05
10,COc1cc2c(cc1OC)CN(c1nc(CN3CCOCC3)nc3sc4c(c13)CCCC4)CC2,-54
11,COc1ccccc1CN1CCC(CNS(=O)(=O)c2cc(-c3cc(C)no3)ccc2OC)CC1,-33.2
12,O=CN1CCCN(C(=O)CC2C(=O)NCCN2Cc2cccc(Oc3ccccc3)c2)CC1 (stereo not drawn),-14.6
13,CCOC(=O)C1(CCOc2ccccc2)CCN(Cc2ccc(C(=O)OC)cc2)CC1,-15.5
14,Cc1cc(OCCN2CCCCCC2)ccc1[N+](=O)[O-].O=C(O)C(=O)O,-12.8
15,O=C(NCCc1ccccc1)/C(=C\c1ccccc1)NC(=O)c1ccco1,9.3
16,CC1(C)CC(=O)C2=C(C1)N(c1ccc(F)cc1)C(N)=C(C#N)C2c1cccs1 (stereo not drawn),4.89
17,CCCOC(=O)c1ccc(NC(=O)/C=C/c2cccs2)cc1,7.88
18,CCOC(=O)Cc1nnc(NC(=O)c2ccco2)s1,5.45
19,O=C(O)CC1(CC(=O)Nc2ccc(C(F)(F)F)cc2)CCCC1,15.6

row,SMILES,"hERG current change (%, negative = inhibition) at 1uM [%]"
1,O=c1ccc2cc3c([nH]c4ccc(Br)cc43)oc-2c1O,4.16
2,COc1cc(N(Cc2ccccc2)Cc2ccccc2)c2ncn(C(C)C)c2c1,8.78
3,Cc1cccc[n+]1CCCCCCCCCC[n+]1ccccc1C.[Br-],20.8
4,CSc1n[nH]c(NC2=CC(=O)CCC2)n1,15
5,COc1ccc(S(=O)(=O)NC2CCCCC2)cc1C(=O)N1CCCCC1,0.2
6,COC/C=C/C1=CC2=CC(=O)C(C)(OC(=O)c3cnc4ccccc4n3)C(=O)C2=CN1C1CCCCC1 (stereo not drawn),9.88
7,Cc1ccc(NC(=O)CCC(=O)c2ccc(Br)cc2)cc1,10.9
8,CCOC(=O)c1cc2c(=O)n3ccccc3nc2n(CC2CCCO2)c1=NC(C)=O (stereo not drawn),16.6
9,COc1ccc(S(=O)(=O)n2nc(OC(=O)C3CCCCC3)cc2N)cc1,9.89
10,CCn1c(N2CCN(C(=O)/C=C/c3ccccc3)CC2)nc2ccccc21,-77.4
11,COc1cc2c(cc1OC)C(COc1cc(C)cc(C)c1)N(C(C)=O)CC2 (stereo not drawn),2.4
12,O=C1C=C(NCc2ccco2)CC(c2ccc(Cl)cc2)C1 (stereo not drawn),-34.8
13,CC(Cc1ccccc1Sc1ccccc1O)N(C)C.Cl (stereo not drawn),3.67
14,CC(C)OC(=O)COc1cc(O)c2c(=O)cc(-c3ccccc3)oc2c1,10.8
15,CC1CCCCC1NC(=O)CN1CCC(NC(=O)c2ccc([N+](=O)[O-])cc2)CC1 (stereo not drawn),12.1
16,NCCCC[C@H]1CN=C(N)N1CCc1cccc2ccccc12,9.97
17,O=C(O)C(=O)O.O=C(c1ccccc1)c1ccc(OCCCN2CCCC2)cc1,-29.9
18,Cc1cccc(NS(=O)(=O)c2cccc([N+](=O)[O-])c2)n1,13.7
19,COc1cccc(CN2CCNC(=O)C2CC(=O)N2CCCCO2)c1OC (stereo not drawn),7.47
